# Bioassay records (PubChem)
# Pf growth 48h: inhibits P. falciparum growth in the first generation, 48 h; P. falciparum luciferase growth in erythrocytes, 48 h; 5.9% of 310,000 active; AID 504832; Potency, µM (top dose mostly 28.7 µM), inactives show at the top dose activity change, negative = inhibition, usual class: inhibitors; also: potency is read from the fitted curve at half-maximal effect; % is scaled to controls: 0 for no effect and ±100 for the full control effect
#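 A one-generation exposure of luciferase-tagged malaria parasites in RPMI 1640/Albumax erythrocyte culture, 37 C and 5% CO2. Inhibition is inferred from decreased luminescence after adding detection reagent.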
# Cycloheximide cs: affects cycloheximide protein synthesis inhibition readout, counter-screen; 12% of 300,000 active; cell reporter, cycloheximide protein synthesis inhibition counterscreen; AID 2314; max response, %; in the data active = max response mostly above about 13%, no sharp cut-off; inactive = mostly below about 14%; also: read at 38.3 µM for the half of the compounds with a filed dose; 0% is about no effect
# Pf growth 96h: P. falciparum growth inhibition at 96 hours; P. falciparum luciferase reporter growth, 96 h; 6.9% of 320,000 active; Potency, µM (highest dose often 28.7 µM), without a hit: top-dose activity change, negative = inhibition, most hits filed as inhibitors; also: potency is read from the fitted curve at half-maximal effect; % is scaled to controls: 0 for no effect and ±100 for the full control effect
#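 Delayed-death screen, second-generation endpoint: infected erythrocytes, 2% hematocrit, 0.05% parasitemia final; 96 hours at 37 C, 5% CO2; luciferase detection reagent; luminescence decrease equals reduced growth.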
# NS1 function inh: blocks influenza NS1 protein function | Potency, µM (doses to about 46.1 µM), inactives show top-dose activity, positive = more growth | 0.4% of 270,000 active; calls by dose curve; also: potency is read from the fitted curve at half-maximal effect; actives are rising curves; nearly all actives have a fitted effect of over 50% in size
#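 Recovery from NS1-induced slow growth read by OD600 in budding yeast switched to galactose assay medium (pH 6.0, -URA) at 1:100 dilution. Compound 23 nl per well; the matching strain lacking NS1 serves as control.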
# Shiga inhibitor: inhibitors of Shiga toxin in Vero cells; Vero cells, Shiga toxin protein synthesis inhibition reporter; inhibition, % at 38.7 µM; 9.2% of 290,000 active; in the data active = inhibition mostly above about 28%, no sharp cut-off; inactive = mostly below about 43%; also: 0% is about no effect
# Sm TGR inh: blocks Schistosoma mansoni thioredoxin glutathione reductase; Q962Y6; purified TGR, DTNB reduction, TNB absorbance 405 nm; Potency, µM (titrated, usually from 114 µM), for the others: top-dose activity change, negative = inhibition, usual class: inhibitors; 3% of 360,000 active; also: potency is read from the fitted curve at half-maximal effect; % is scaled to controls: 0 for no effect and ±100 for the full control effect; nearly all actives have a fitted effect of over 60% in size
#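 First, TGR (20 nM dispensed) and NADPH were mixed with compound. Second, a 15 min room-temperature incubation followed. Third, further NADPH and then DTNB were added to start the reaction. Finally, TNB absorbance was monitored kinetically.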
# Numbers without * were called inactive; i = inactive; ? = inconclusive; . = not tested or not shown; + = active, no number; [ ] = dose if it differs, or a comment. In the library only some 21% were active in any assay of this set; here they are far more common. Unless noted, calls follow the shape of the dose curve; as a rule, active = well fitted curve in the direction sought with a large enough effect; inconclusive = small, poorly fitted or top-dose-only effect, or another doubt; inactive = no such curve, though single readings can be large; an effect the other way counts as inactive or inconclusive.
SMILES,Pf growth 48h,Cycloheximide cs,Pf growth 96h,NS1 function inh,Shiga inhibitor,Sm TGR inh
COc1ccc(C(=O)NNC(=O)COc2ccc(Cl)cc2C)cc1S(=O)(=O)N1CCOCC1,-3.3%,.,-1.3%,.,.,3.5%
CC1CCN(C(=O)CNC(=O)c2ccc(Cl)cc2Cl)CC1,.,27.2*,94.3%,0.1%,49.7*,6.4%
COc1ccc(C(=O)C2CCCN(Cc3cc(C)c(O)c(C)c3)C2)c(OC)c1 (stereo not drawn),?,3.8,?,-12.6%,3.0,-30.7%
Cc1nn(C)cc1/C=C/C(=O)c1ccccc1,158.6%,27.9*,.,-101.0%,65.3*,-21.2%
Cc1cc(F)ccc1NS(=O)(=O)c1cccc2nsnc12,123.6%,4.4,-24.9%,6.5%,1.8,17.5%
CC(C)C[C@H]1C(=O)N2CCCC2[C@]2(O)O[C@](NC(=O)[C@@H]3C=C4c5cccc6[nH]cc(c56)CC4N(C)C3)(C(C)C)C(=O)N12 (stereo partly drawn),2.62µM*,-1.0,2.33µM*,29.7%,-9.2,10µM*
O=C(c1c[nH]c2ccccc12)C(Cl)c1ccccc1 (stereo not drawn),-5.7%[0.00184 µM],6.6,?,-55.8%,22.2,0.0%
CCCc1cc(=O)oc2cc(OCC(=O)N3CCN(Cc4ccc5c(c4)OCO5)CC3)ccc12,?,-1.8,11.7µM*,-32.6%,-2.0,1.0%
O=C(NN1CCCCC1)c1cccc(COc2ccc(Cl)cc2)c1,138.4%,76.4*,170.3%,-1.4%,89.9*,-5.1%
Cc1cc2ccccn2c1C(=O)c1ccc(Cl)cc1,-1.5%,21.3,-3.4%,-65.9%,41.2,-1.0%
CC(C)NC(=S)NC(c1ccccc1)(c1ccccc1)c1ccccc1,6.57µM*,4.8,8.28µM*,-54.0%,2.3,7.5%
CC(OC(=O)c1cccc(-n2cnnn2)c1)C(=O)c1ccccc1 (stereo not drawn),16.1%,.,27.8%,.,.,-14.6%
O=C(Cc1ccccc1)Nc1ccc(NC(=S)NC(=O)c2ccccc2)cc1,-10.9%,-2.7,?,6.2%,20.0,-6.6%
CCN(CC)c1ccc(C(=O)NCc2ccc3c(c2)CCN3C(=O)c2ccccc2)cc1,.,.,.,.,.,5.1%
O=C(Nc1nnc(SCC(=O)N2CCOCC2)s1)C1CC(=O)N(c2ccccc2)C1 (stereo not drawn),-5.0%,-2.5,?,9.7%,3.3,-4.8%
CCCCNC(=O)c1cccc(S(=O)(=O)N2CC3(C)CC2CC(C)(C)C3)c1 (stereo not drawn),?,.,11.7µM*,.,.,-10.6%
Cc1ccc(S(=O)(=O)Nc2cc3c(cc2NCc2ccccc2)n(C)c(=O)n3C)c(C)c1,.,.,.,.,.,5.1%
CC1(C)NC(=O)N(CCCCOc2ccc3ccccc3c2Cl)C1=O,.,54.4*,?,-1.7%,88.4*,-34.9%
CCSc1ccc([C@@H]2[C@H]3C(=O)N(C)C(=O)[C@H]3[C@]3(C(=O)OC)CCCCN23)cc1OC,10.4µM*,.,?,.,.,0.0%
Cc1ccc(C(=O)/C=C\C(=O)c2ccc(C)cc2)cc1,17.6%,-1.8,-9.4%,-52.9%,4.8,1.78µM*
Cc1ccccc1NC(=O)c1cccc(NC(=O)c2ccco2)c1,31.1%,6.9,?,-67.6%,8.4,7.2%
COc1ccc(NC(=O)NC2CCCCCCC2)cc1OC,34.0%,39.2*,?,-4.8%,47.7,-0.1%
C(#CCN1CCCCC1)COCc1ccccc1,20.0%,17.1*,19.5%,-0.8%,57.7,?
COc1c(C)cc(C(=O)C2CCCN(C3CCOCC3)C2)cc1C (stereo not drawn),-6.9%,2.3,-26.1%,-2.3%,-1.6,12.6µM*
COc1cccc(N2CCN(C(=O)c3c(C)nn(-c4ccccc4)c3C)CC2)c1,-5.0%,7.2,9.3%,.,12.6,-4.5%
SMILES,Pf growth 48h,Cycloheximide cs,Pf growth 96h,NS1 function inh,Shiga inhibitor,Sm TGR inh
CCc1noc(C)c1C(=O)N(CC)CC(=O)Nc1cc(Cl)ccc1C,-12.0%,.,-23.4%,.,.,-20.1%
CN(C)CCNC(=O)CNC(=S)N(CCCN1CCOCC1)Cc1cccs1,i,-5.6,-18.3%,.,-12.4,-2.8%
Cn1cc(CN2CCC(Oc3ccc(C(=O)N4CCCC4)cc3)CC2)cn1,4.4%,-2.6,-23.8%,0.1%,-4.7,49.7%
CC[C@H](NC(=O)[C@H](CCCN=C(N)N)NC(=O)[C@H](Cc1c[nH]c2ccccc12)NC(=O)[C@@H](N)CS)C(=O)N[C@@H](CCCN=C(N)N)C(=O)N[C@@H](Cc1ccc(O)cc1)C(N)=O,.,-9.2,.,.,3.1,.
CCOc1ccc(/C=N/NC(=O)c2ccc(O)cc2)cc1CN1CC2CC(C1)c1cccc(=O)n1C2 (stereo not drawn),?,.,?,.,.,-7.4%
N#Cc1ccccc1NC(=O)COC(=O)c1c[nH]c2ccccc12,?,.,1.6%,.,.,-1.4%
COc1ccccc1NC(=O)CCc1nc(-c2cccs2)no1,.,-1.3,21.6%,-18.3%,-5.5,3.2%
O=C(O)c1cccc(COc2ccc(CO)cc2Cl)c1,0.208µM*,6.4,?,-0.3%,-4.6,0.4%
CCOc1ccc(C2C=C(c3ccc(F)cc3)Nc3ncnn32)cc1 (stereo not drawn),11.7µM*,-1.6,.,-59.9%,1.1,28.2µM*
O=C(O)c1cc(OCc2ccccc2)cc(OCc2ccccc2)c1,7.8%[0.00184 µM],-4.2,14.4%,-3.6%,-13.6,2.3%
CC(=O)Nc1cccc(/C(C)=N/NC(=S)NC(C)C)c1,28.0%,28.3*,49.2%,.,67.4*,-12.7%
CC(C)c1ccc(OCC(=O)N(c2ccccn2)C2CCCCC2)cc1,?,16.5*,15.1%,-36.1%,19.1,-2.4%
COc1ccc(Cc2nnc(SCC(=O)N3CCCC(C)C3)o2)cc1 (stereo not drawn),7.38µM*,4.6,?,2.3%,16.9,.
O=C(COc1ccc(Br)cc1Br)NC(=S)Nc1cccc(CO)c1,184.2%,97.4*,198.7%,-4.8%,86.6*,3.7%
CC1CCCN(C(=O)COC(=O)Cc2c(F)cccc2Cl)C1 (stereo not drawn),54.0%,43.9*,47.8%,9.1%,67.2*,3.8%
CC(=O)Nc1nc(-c2ccc(Cl)cc2)nc(C)c1C(C)=O,87.8%,20.9*,?,?,17.6*,-25.1%
Cc1c(C(=O)NC2CCCCC2C)oc2ccccc12 (stereo not drawn),5.0%,-2.6,-28.0%,-58.1%,-14.6,0.562µM*
CCC(C)(C)n1nnnc1C(c1ccccc1OC)N1CCN(C(=O)c2ccco2)CC1 (stereo not drawn),1.85µM*,11.2*,14.1%,-7.0%,40.7,-34.3%
CCOc1ccc(C(=O)Nc2cnn(Cc3ccc(Cl)c(Cl)c3)c2)cc1,-2.9%,-1.3,?,-3.4%,5.8,-17.9%
O=C(NC1CCC(O)CC1)C1CCN(S(=O)(=O)c2c(Cl)cccc2Cl)CC1 (stereo not drawn),?,.,?,.,.,-2.7%
CC(C)(C)OC(=O)C(Cl)(C(=O)OC(C)(C)C)c1ccc2nnnn2n1,-23.2%,10.3,?,.,15.5,-12.6%
CN(C(=O)Cn1nnc(-c2ccc(S(C)(=O)=O)cc2)n1)c1ccccc1,.,.,.,.,.,11.6%
O=C(NNC(=O)c1ccccc1F)c1ccco1,71.1%,13.6,-10.7%,3.3%,40.3*,-11.7%
